Test systems include HCT-15 colon; HT29 colon; SNB-75 CNS; SNB-19 CNS; PC-3 prostate; SK-MEL-5 melanoma; UACC-62 melanoma; LOX IMVI melanoma; SK-MEL-28 melanoma; SK-MEL-2 melanoma; EKVX NSCLC; SN12C renal; UO-31 renal; TK-10 renal; ACHN renal; CAKI-1 renal; A498 renal; CCRF-CEM leukemia; MOLT-4 leukemia; U251 CNS.
Test in all cases: NCI-60 one-dose screen, 48 h (100 = growth as untreated, 0 = no growth, -100 = all killed)
What all share (conditions): 10 µM unless noted

The structures appear in SMILES notation. This is part of a sample that, as a whole, favours compounds with a hit. Of some 83,000 tested, about 20% had one in any assay.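 A percent growth of 40 corresponds to 60% growth inhibition; 0 means no net growth; -100 means all cells died. Active threshold: below 10.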 Unmarked numbers belong to inactive results. The source made the active and inactive calls.

For `CCN(CC)CCn1c2ccc(OC)cc2c2sc3cc(OC)ccc3c(=O)c21`, the growth in the experiment with HCT-15 colon was 8.79% (active); in the experiment on HT29 colon it was 0.172% (active); in the experiment with SNB-75 CNS, 85.9%; in the experiment with SNB-19 CNS it was 28.9%; in the experiment with PC-3 prostate it was 25.6%; with SK-MEL-5 melanoma, 57%. In addition, the growth was 47.2% with UACC-62 melanoma; -75% (active) with LOX IMVI melanoma; 29.7% in the experiment with SK-MEL-28 melanoma; 63.5% in the experiment on SK-MEL-2 melanoma; 41.3% with EKVX NSCLC; 24.6% in the experiment with SN12C renal. In addition, the growth in the experiment on UO-31 renal is 8.29% (active); with TK-10 renal, 49.2%; with ACHN renal it was -38.8% (active); in the experiment with CAKI-1 renal, 48.3%; with A498 renal it was 15.6%; with CCRF-CEM leukemia, 15%. Also, in the experiment with MOLT-4 leukemia, the growth is 3.81% (active).

As to `Cn1cc(-c2nonc2-c2cn(C)c3ccccc23)c2ccccc21`, the growth in the experiment with HCT-15 colon was 30.2%; in the experiment with HT29 colon it was 6.32% (active); with SNB-75 CNS, 2.13% (active); with SNB-19 CNS, 24.7%; with PC-3 prostate, 26.2%; in the experiment with SK-MEL-5 melanoma, 26.2%. The growth with UACC-62 melanoma was 30.6%; with LOX IMVI melanoma, 48.5%; in the experiment with SK-MEL-28 melanoma, 57.4%; in the experiment with SK-MEL-2 melanoma, 35.6%; in the experiment with EKVX NSCLC, 40.4%; in the experiment on SN12C renal it was 43.6%. The growth with UO-31 renal is 40.5%; with TK-10 renal, 62.5%; in the experiment on ACHN renal it was 44.4%; in the experiment with CAKI-1 renal, 31.3%; with A498 renal it was 12.3%; in the experiment on CCRF-CEM leukemia it was 9.67% (active). Moreover, the growth in the experiment on MOLT-4 leukemia was 17.5%.

As for `Cn1cc(-c2csc(-c3c[nH]c4ccccc34)n2)c2cnccc21`, the growth is -59.7% (active) in the experiment on HCT-15 colon; -1.85% (active) with HT29 colon; 80.6% in the experiment on SNB-75 CNS; 48.8% in the experiment with SNB-19 CNS; 48.4% with PC-3 prostate; 51.9% in the experiment with SK-MEL-5 melanoma. Further, the growth with UACC-62 melanoma is -52.7% (active); in the experiment on LOX IMVI melanoma it was -84.9% (active); in the experiment with SK-MEL-28 melanoma, -51.5% (active); with SK-MEL-2 melanoma it was 96.2%; with EKVX NSCLC, 7.91% (active); in the experiment with SN12C renal, 43.5%. The growth in the experiment with UO-31 renal is -64.4% (active); with TK-10 renal, 55.4%; in the experiment on ACHN renal, -4.48% (active); with CAKI-1 renal, -1.8% (active); in the experiment on CCRF-CEM leukemia it was -8.15% (active); with MOLT-4 leukemia it was -5.2% (active).

With `NC(=O)C(=O)c1ccccc1NC=O`, the growth is 105% with HCT-15 colon; 101% in the experiment on HT29 colon; 77.2% with SNB-75 CNS; 99.9% with SNB-19 CNS; 90.1% in the experiment on PC-3 prostate; 103% in the experiment on SK-MEL-5 melanoma. In addition, the growth in the experiment on UACC-62 melanoma is 92.1%; in the experiment on LOX IMVI melanoma it was 93.1%; with SK-MEL-28 melanoma it was 101%; in the experiment on SK-MEL-2 melanoma, 112%; in the experiment on EKVX NSCLC, 101%; in the experiment on SN12C renal, 96.6%. Besides, the growth with UO-31 renal is 60.9%; in the experiment with TK-10 renal it was 107%; with ACHN renal, 94.8%; with CAKI-1 renal, 75.2%; in the experiment on A498 renal, 120%; with CCRF-CEM leukemia, 99.1%. In addition, the growth in the experiment with MOLT-4 leukemia is 108%.

In the case of `CC(=O)n1nc(C(=O)OC(C)(C)c2ccccc2)c2ccccc21`, the growth in the experiment on HCT-15 colon is 101%; in the experiment with HT29 colon it was 97.5%; in the experiment on SNB-75 CNS it was 80.8%; with SNB-19 CNS it was 95.7%; in the experiment with PC-3 prostate, 92.3%; in the experiment with SK-MEL-5 melanoma, 96.9%. Besides, the growth in the experiment with UACC-62 melanoma was 93%; with LOX IMVI melanoma, 91.2%; with SK-MEL-28 melanoma it was 90.4%; in the experiment with SK-MEL-2 melanoma, 105%; in the experiment with EKVX NSCLC, 100%; with SN12C renal, 86.9%. In addition, the growth was 93.2% with UO-31 renal; 101% with TK-10 renal; 100% with ACHN renal; 84.5% with CAKI-1 renal; 96.8% in the experiment on A498 renal; 83.1% with CCRF-CEM leukemia. Further, in the experiment with MOLT-4 leukemia, the growth is 96.9%.

As to `NC(N)=NCCCCCNc1noc(Cc2c[nH]c3cc(Br)ccc23)n1`, the growth was 102% with HCT-15 colon; 73.7% with HT29 colon; 37.6% in the experiment on SNB-75 CNS; 37.5% in the experiment on SNB-19 CNS; 21.6% in the experiment on U251 CNS; 31.8% in the experiment with PC-3 prostate. Also, the growth is 68.1% with SK-MEL-5 melanoma; 56.1% with UACC-62 melanoma; 70.5% with LOX IMVI melanoma; 86.9% with SK-MEL-28 melanoma; 87.7% in the experiment with SK-MEL-2 melanoma; 69.6% in the experiment on EKVX NSCLC. In addition, the growth in the experiment with SN12C renal was 44.7%; with UO-31 renal, 80.2%; with ACHN renal, 92.6%; with CAKI-1 renal, 82.4%; in the experiment with CCRF-CEM leukemia, 97.8%; in the experiment with MOLT-4 leukemia, 60.2%.

`Nc1ncnc2c1N=C(c1ccc(Br)cc1)CC(c1cccc(Nc3ccnc4cc(C(F)(F)F)ccc34)c1)N2` (stereo not given): the growth in the experiment on HCT-15 colon was 27.2%; in the experiment on HT29 colon it was 26.4%; in the experiment on SNB-75 CNS it was 66.2%; in the experiment with SNB-19 CNS, 70.6%; in the experiment with PC-3 prostate it was 39%; in the experiment with SK-MEL-5 melanoma, 49.5%. The growth with UACC-62 melanoma was 74.3%; in the experiment with LOX IMVI melanoma it was 63.3%; in the experiment on SK-MEL-28 melanoma it was 72.2%; in the experiment on SK-MEL-2 melanoma it was 68.5%; in the experiment with EKVX NSCLC, 44.4%; with SN12C renal it was 70.6%. For the same compound, the growth in the experiment on UO-31 renal is 47.2%; in the experiment with TK-10 renal, 102%; in the experiment on ACHN renal, 80%; in the experiment with CAKI-1 renal, 56.2%; in the experiment on A498 renal it was 63%; with CCRF-CEM leukemia it was 34.3%. Also, the growth in the experiment on MOLT-4 leukemia is 16.8%.

Take `CCCCCCCCCCCCCCCCOCCCOP(=O)(O)C1CCCN(O)C1=O` (stereo not given): the growth with HCT-15 colon was 7.93% (active); with HT29 colon it was 23.1%; in the experiment on SNB-75 CNS it was 22.8%; in the experiment on SNB-19 CNS, 22%; in the experiment with PC-3 prostate it was 13.5%; with SK-MEL-5 melanoma, -65.8% (active). For the same compound, the growth in the experiment on UACC-62 melanoma was -13% (active); in the experiment with LOX IMVI melanoma, 0.67% (active); in the experiment on SK-MEL-28 melanoma, 38.3%; in the experiment with SK-MEL-2 melanoma, 36%; in the experiment with EKVX NSCLC, 33.9%; with SN12C renal, 16.3%. In addition, the growth is 5.07% (active) in the experiment with UO-31 renal; 33.1% with TK-10 renal; 10.5% in the experiment with ACHN renal; 16.6% in the experiment with CAKI-1 renal; 1.39% (active) with A498 renal; 5.85% (active) in the experiment with CCRF-CEM leukemia. Besides, the growth in the experiment with MOLT-4 leukemia is 7.18% (active).

(Values after PubChem BioAssay (NCI).)
